# In PubChem BioAssay (EPA / NIEHS):
# Inconclusive results are not listed. The source made the active and inactive calls. The calls were made as follows, unless noted: active = hit-call score of the fitted dose curve at least 0.9, where 1 is the maximum; inconclusive = response in the unintended direction; inactive = score below 0.9.
# Key:
# [1] = target: Cellular tumor antigen p53 (Homo sapiens) (UniProt P04637); test: TOX21_p53_BLA_p2_ratio: Tox21 HCT-116 p53 Agonism Beta-lactamase Assay, Ratio, Phase 2 (AID 2283592)
# Procedure, shortened: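 HCT116 cells carrying a p53-responsive beta-lactamase reporter were plated, incubated 5 h at 37C, then dosed with compounds in DMSO (217-fold dilution) for 16 h. CCF4-AM substrate was added for 2 h at room temperature; the 460/530 nm emission ratio gave gain-of-signal activity relative to DMSO.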
# [2] = target: Cellular tumor antigen p53 (Homo sapiens) (UniProt P04637); test: TOX21_p53_BLA_p3_ratio: Tox21 HCT-116 p53 Agonism Beta-lactamase Assay, Ratio, Phase 3 (AID 2283596)
# Procedure, shortened: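 HCT116 p53-bla cells (4000/well) given compound in DMSO (217-fold dilution) after 5 h, incubated 16 h at 37C. CCF4-AM substrate 2 h at room temperature; 460/530 nm emission ratio, gain fitted against DMSO.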
# [3] = TOX21_p53_BLA_p5_viability: Viability Assessment in the Tox21 HCT-116 p53 Agonism Beta-lactamase Assay, Phase 5 (AID 2283600)
# Procedure, shortened: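 Cells were plated at 4000/well, rested 5 h at 37C, then given compounds in DMSO (217-fold dilution) for 16 h at 37C, 5% CO2. Following the CCF4-AM beta-lactamase read, CellTiter-Glo was added and luminescence was read after 30 min at room temperature.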
# [4] = target: Cellular tumor antigen p53 (Homo sapiens) (UniProt P04637); test: TOX21_p53_BLA_p4_ratio: Tox21 HCT-116 p53 Agonism Beta-lactamase Assay, Ratio, Phase 4 (AID 2283601)
# Procedure, shortened: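 HCT116 cells carrying an inducible beta-lactamase reporter were plated at 4000 cells/well, rested 5 h, then exposed to compounds in DMSO (217-fold dilution) for 16 h at 37C. CCF4-AM substrate was loaded 2 h at room temperature; 460/530 nm emission ratio scored gain-of-signal versus DMSO.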
# [5] = target: Cellular tumor antigen p53 (Homo sapiens) (UniProt P04637); test: TOX21_p53_BLA_p5_ratio: Tox21 HCT-116 p53 Agonism Beta-lactamase Assay, Ratio, Phase 5 (AID 2283599)
# Procedure, shortened: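 HCT-116 cells carrying a p53-inducible beta-lactamase reporter were seeded at 4000 cells/well and dosed after 5 h with compound in DMSO (217-fold dilution). After 16 h at 37C, CCF4-AM substrate was added for 2 h, and the 460/530 nm emission ratio was scored as gain-of-signal versus DMSO.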
# PGR (gene 5241) = PGR (gene 5241) (UniProt P06401); test: TOX21_PR_BLA_Followup_Antagonist_ratio: Tox21 HEK293 Progesterone Receptor (PR) Antagonism Beta-lactamase Follow-Up Assay, Ratio (AID 2283934)
# Procedure, shortened: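 PR-UAS-bla HEK293T cells, 3,000/well in 2% charcoal-stripped FBS, given compound plus 1nM R5020 agonist for 16 hr at 37C. Beta-lactamase FRET substrate 2 hours, ratio cleaved/uncleaved fluorescence; viability by CellTiter-Glo in same wells.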
# [6] = STM_H9_OrnCyssISnorm_ratio: Stemina devTOX quickPredict H9 human embryonic stem cell (hESC)-based Assay for Ornithine (ORN):Cystine (CYSS) Ratio (AID 2283714)
# Procedure, shortened: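 Undifferentiated H9 hESCs were exposed to compound for 72h with media and chemical replaced every 24h. Final 24-h conditioned media were deproteinized and analysed by UPLC-HRMS. ORN and CYSS peak areas were normalized to C13 internal standards and the ratio taken versus 0.1% DMSO.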
# [7] = CCTE_Harrill_HTTr_Viability_MCF7: CCTE's 6-hour Cell Viability Assessment for the High-Throughput Transcriptomics (HTTr) Platform, in MCF-7 cells cultured in DMEM + 10% fetal bovine serum, Harrill Lab (AID 2284010; active = hit-call score of the fitted dose curve at least 0.9, where 1 is the maximum; inactive = score below 0.9)
# Procedure, shortened: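 MCF-7 cells in DMEM + 10% FBS, 384-well, exposed 6 h to an eight-point dilution series. Membrane integrity scored by high-content imaging of propidium iodide exclusion; bidirectional fit versus DMSO.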
# [8] = CCTE_Harrill_HTTr_Apoptosis_MCF7: CCTE's 6-hour Apoptosis Assessment for the High-Throughput Transcriptomics (HTTr) Platform, in MCF-7 cells cultured in DMEM + 10% fetal bovine serum, Harrill Lab (AID 2284011; active = hit-call score of the fitted dose curve at least 0.9, where 1 is the maximum; inactive = score below 0.9)
# Procedure, shortened: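 MCF-7 cells in DMEM + 10% fetal bovine serum were exposed to chemicals for 6 hours over an eight-point dilution series. Caspase-3/7 activation was imaged by high content imaging with CellEvent Caspase 3/7 Green; bidirectional fitting used DMSO as baseline.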
# [9] = tested on: Brachyury (BRA) Protein Expression, Deisenroth Lab, TBXT (gene 6862); test: CCTE_Deisenroth_DEVTOX-GLR_legacy_Bra: (Legacy) CCTE's DevTox GLR-Endo Assay Evaluation of Brachyury (BRA) Protein Expression, Deisenroth Lab (AID 2284329; active = hit-call score of the fitted dose curve at least 0.9, where 1 is the maximum; inactive = score below 0.9)
# Procedure, shortened: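 RUES2-GLR human pluripotent cells differentiated 48 h with two 24-h-interval chemical exposures (1 nM - 200 uM, 10 points); fixed, nuclear-stained, imaged. Bra+ cell percentage (intensity 5x BMAD above pluripotent control median) fitted relative to 0.2% DMSO.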
# [10] = CCTE_Deisenroth_DEVTOX-GLR_legacy_CellCount: (Legacy) Viability Assessment in CCTE's DevTox GLR-Endo Assay, Deisenroth Lab (AID 2284331; active = hit-call score of the fitted dose curve at least 0.9, where 1 is the maximum; inactive = score below 0.9); conditions: actives raise or lower the signal
# Procedure, shortened: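 Seed RUES2-GLR 24 h; differentiate 48 h, dosing at 0 and 24 h; fix, stain nuclei; image 5 fields/well; count nuclei. Conc. 1 nM - 200 uM, single technical replicate, n=4 experiments; bidirectional fit vs 0.2% DMSO.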
# [11] = tested on: SRY-box transcription factor 17 (SOX17) Protein Expression, Deisenroth Lab, SOX17 (gene 64321); test: CCTE_Deisenroth_DEVTOX-GLR_legacy_Sox17: (Legacy) CCTE's DevTox GLR-Endo Assay Evaluation of SRY-box transcription factor 17 (SOX17) Protein Expression, Deisenroth Lab (AID 2284341; active = hit-call score of the fitted dose curve at least 0.9, where 1 is the maximum; inactive = score below 0.9); conditions: actives raise or lower the signal
# Procedure, shortened: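 Using the RUES2-GLR line, compounds are tested as 10-point series during 48-h defined-media differentiation. Sox17 reporter fluorescence per cell determines positivity; endpoint is percentage positive, analysed bidirectionally versus DMSO baseline.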
# [12] = tested on: SRY-box transcription factor 2 (SOX2) Protein Expression, Deisenroth Lab, SOX2 (gene 6657); test: CCTE_Deisenroth_DEVTOX-GLR_legacy_Sox2: (Legacy) CCTE's DevTox GLR-Endo Assay Evaluation of SRY-box transcription factor 2 (SOX2) Protein Expression, Deisenroth Lab (AID 2284346; active = hit-call score of the fitted dose curve at least 0.9, where 1 is the maximum; inactive = score below 0.9)
# Procedure, shortened: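 RUES2-GLR human pluripotent cells seeded 24 h, then differentiated 48 h in defined media with two chemical doses 24 h apart (10-point, 1 nM–200 uM). Fixed, nuclear-stained, imaged; % Sox2+ cells (>5x BMAD over endoderm control median), DMSO-subtracted, fitted upward.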
# [13] = tested on: SRY-box transcription factor 17 (SOX17) Protein Expression, Deisenroth Lab, SOX17 (gene 64321); test: CCTE_Deisenroth_DEVTOX-GLR_Endo_SOX17: CCTE's DevTox GLR-Endo Assay Evaluation of SRY-box transcription factor 17 (SOX17) Protein Expression, Deisenroth Lab (AID 2284413; active = hit-call score of the fitted dose curve at least 0.9, where 1 is the maximum; inactive = score below 0.9)
# Procedure, shortened: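 Endpoint: % change in SOX17+ fraction (SOX17+ cells / cell count) vs 0.2% DMSO solvent control. RUES2-GLR reporter cells, 48 h endoderm differentiation, two doses at 24 h intervals, high-content fluorescence imaging, 5 fields/well.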
# [14] = tested on: Brachyury (BRA) Protein Expression, TBXT (gene 6862); test: CCTE_Deisenroth_DEVTOX-GLR_Endo_BRA: CCTE's DevTox GLR-Endo Assay Evaluation of Brachyury (BRA) Protein Expression, Deisenroth Lab (AID 2284417; active = hit-call score of the fitted dose curve at least 0.9, where 1 is the maximum; inactive = score below 0.9)
# Procedure, shortened: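 Percent BRA+ (mesoderm) RUES2-GLR cells after 48 h differentiation with two exposures, 1 nM - 200 uM; 0.2% DMSO control subtracted.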
# [15] = CCTE_Deisenroth_DEVTOX-GLR_Endo_CellCount: Viability Assessment in CCTE's DevTox GLR-Endo Assay, Deisenroth Lab (AID 2284420; active = hit-call score of the fitted dose curve at least 0.9, where 1 is the maximum; inactive = score below 0.9)
# Procedure, shortened: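 RUES2-GLR human pluripotent cells seeded 24 h, then differentiated 48 h with two chemical exposures at 24 h intervals (10-point, 1 nM - 200 uM). Fixed, nuclear-stained, imaged; nuclei counts give % change in cell count versus 0.2% DMSO.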
# [16] = tested on: SRY-box transcription factor 17 (SOX17) Protein Expression, Deisenroth Lab, SOX17 (gene 64321); test: CCTE_Deisenroth_DEVTOX-GLR_Pluri_SOX17: CCTE's DevTox GLR-Pluri Assay Evaluation of SRY-box transcription factor 17 (SOX17) Protein Expression, Deisenroth Lab (AID 2284427)
# Procedure, shortened: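 RUES2-GLR human pluripotent cells were seeded 24 h, then differentiated 48 h in defined media with two chemical exposures 24 h apart (10-point series, 1 nM - 200 uM). Fixed, nuclear-stained cells were imaged; %SOX17+ cells minus 0.2% DMSO control reported.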
# [17] = tested on: SRY-box transcription factor 2 (SOX2) Protein Expression, Deisenroth Lab, SOX2 (gene 6657); test: CCTE_Deisenroth_DEVTOX-GLR_Pluri_SOX2: CCTE's DevTox GLR-Pluri Assay Evaluation of SRY-box transcription factor 2 (SOX2) Protein Expression, Deisenroth Lab (AID 2284428; active = hit-call score of the fitted dose curve at least 0.9, where 1 is the maximum; inactive = score below 0.9)
# Procedure, shortened: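 Human pluripotent RUES2-GLR cells were seeded 24 h, then differentiated 48 h in defined media with two chemical doses at 24-h intervals (10-point, 1 nM–200 uM). Nuclear-stained cells were imaged; SOX2+ cells/cell count gave percent change versus 0.2% DMSO control.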
# [18] = tested on: Brachyury (BRA) Protein Expression, Deisenroth Lab, TBXT (gene 6862); test: CCTE_Deisenroth_DEVTOX-GLR_Pluri_BRA: CCTE's DevTox GLR-Pluri Assay Evaluation of Brachyury (BRA) Protein Expression, Deisenroth Lab (AID 2284429)
# Procedure, shortened: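 Human pluripotent RUES2-GLR cells, seeded 24 h, were differentiated 48 h in defined media with two chemical doses at 24-h intervals (10-point, 1 nM - 200 uM). Readout: percent BRA+ cells by fluorescent reporter imaging, minus 0.2% DMSO control.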
# [19] = CCTE_Deisenroth_DEVTOX-GLR_Pluri_CellCount: Viability Assessment in CCTE's DevTox GLR-Pluri Assay Evaluation of Total Cell Counts, Deisenroth Lab (AID 2284430; active = hit-call score of the fitted dose curve at least 0.9, where 1 is the maximum; inactive = score below 0.9)
# Procedure, shortened: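 RUES2-GLR human pluripotent cells, seeded 24 h, then differentiated 48 h with two chemical exposures 24 h apart; 10-point series 1 nM - 200 uM. Fixed, nuclear-stained, imaged (5 fields/well); nuclei count as % change vs 0.2% DMSO.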
# Cellular tumor antigen p53 (Homo sapiens), sequence (P04637 whole entry, looked up): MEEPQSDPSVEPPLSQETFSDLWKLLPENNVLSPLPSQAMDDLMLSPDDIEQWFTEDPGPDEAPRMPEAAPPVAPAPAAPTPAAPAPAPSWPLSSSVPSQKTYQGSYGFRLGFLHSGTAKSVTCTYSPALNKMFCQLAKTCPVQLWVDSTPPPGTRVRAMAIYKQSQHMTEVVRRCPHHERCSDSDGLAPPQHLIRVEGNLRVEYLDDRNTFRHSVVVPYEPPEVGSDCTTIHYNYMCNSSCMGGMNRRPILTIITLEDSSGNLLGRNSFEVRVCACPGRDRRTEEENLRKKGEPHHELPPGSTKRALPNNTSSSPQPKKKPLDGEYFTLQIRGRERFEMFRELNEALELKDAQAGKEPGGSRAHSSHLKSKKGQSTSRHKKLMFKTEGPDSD
# PGR (gene 5241), sequence (P06401 whole entry, looked up): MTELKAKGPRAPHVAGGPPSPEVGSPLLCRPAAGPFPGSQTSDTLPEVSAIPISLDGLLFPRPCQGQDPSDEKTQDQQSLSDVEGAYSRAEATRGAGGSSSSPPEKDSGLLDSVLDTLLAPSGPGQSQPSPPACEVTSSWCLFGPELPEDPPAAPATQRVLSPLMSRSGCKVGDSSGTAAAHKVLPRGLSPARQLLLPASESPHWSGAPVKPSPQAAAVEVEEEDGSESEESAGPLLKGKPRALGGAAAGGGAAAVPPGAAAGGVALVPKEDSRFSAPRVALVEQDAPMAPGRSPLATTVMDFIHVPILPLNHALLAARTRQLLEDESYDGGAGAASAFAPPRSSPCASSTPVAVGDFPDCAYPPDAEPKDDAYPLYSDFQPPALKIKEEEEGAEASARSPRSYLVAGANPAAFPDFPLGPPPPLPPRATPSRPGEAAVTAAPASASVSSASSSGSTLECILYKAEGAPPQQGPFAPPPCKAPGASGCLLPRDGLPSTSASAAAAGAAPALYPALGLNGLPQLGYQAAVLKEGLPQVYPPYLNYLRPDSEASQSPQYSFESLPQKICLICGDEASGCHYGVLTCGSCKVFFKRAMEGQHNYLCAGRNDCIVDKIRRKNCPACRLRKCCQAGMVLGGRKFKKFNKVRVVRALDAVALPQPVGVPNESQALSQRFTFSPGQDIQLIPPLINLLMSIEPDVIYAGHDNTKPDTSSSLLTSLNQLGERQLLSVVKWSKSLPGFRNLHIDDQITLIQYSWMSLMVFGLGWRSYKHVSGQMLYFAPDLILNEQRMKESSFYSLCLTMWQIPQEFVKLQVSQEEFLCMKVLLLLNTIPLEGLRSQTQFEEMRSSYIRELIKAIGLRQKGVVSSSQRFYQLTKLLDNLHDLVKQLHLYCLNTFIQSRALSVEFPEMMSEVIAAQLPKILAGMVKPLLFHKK
compound,measurement,setting,value
NS(=O)(=O)c1cc2c(cc1Cl)NC(C(Cl)Cl)NS2(=O)=O (stereo not given),outcome,[1],inactive
same,outcome,[2],inactive
same,outcome,[3],inactive
same,outcome,[4],inactive
Nc1ncnc2c1ncn2[C@@H]1O[C@H](COP(=O)(O)O)[C@@H](O)[C@H]1O,outcome,[1],inactive
same,outcome,[2],inactive
same,outcome,[5],inactive
same,outcome,[4],inactive
CC(CN(C)C)CN1c2ccccc2S(=O)(=O)c2ccccc21 (stereo not given),outcome,[1],inactive
same,outcome,[2],inactive
same,outcome,[5],inactive
same,outcome,[4],inactive
OCC(O)COc1ccc(Cl)cc1 (stereo not given),outcome,[1],inactive
same,outcome,[2],inactive
same,outcome,[3],inactive
same,outcome,[4],inactive
Nc1nc(N)nc(-c2cc(Cl)ccc2Cl)n1,outcome,[1],inactive
same,outcome,[2],inactive
same,outcome,[4],inactive
CCOC(=O)C1=C(C)NC(C)=C(C(=O)OC)C1c1cccc(Cl)c1Cl (stereo not given),outcome,[1],inactive
same,outcome,[2],inactive
same,outcome,[5],inactive
same,outcome,[4],inactive
same,AC50,PGR (gene 5241),14.7 µM (active)
CN1c2c(nc(N)[nH]c2=O)NCC1CNc1ccc(C(=O)NC(CCC(=O)O)C(=O)O)cc1 (stereo not given),outcome,[1],inactive
same,outcome,[2],inactive
same,outcome,[3],inactive
same,outcome,[4],inactive
CCCOC(=O)c1ccccc1O,outcome,[1],inactive
same,outcome,[2],inactive
same,outcome,[3],inactive
NC(=O)Cc1cccc(C(=O)c2ccccc2)c1N,outcome,[1],inactive
same,outcome,[2],inactive
same,outcome,[4],inactive
O=Cc1ccc(F)c(Br)c1,outcome,[1],inactive
same,outcome,[2],inactive
same,outcome,[4],inactive
O=C(c1ccccc1)C1(O)CCCCC1,outcome,[1],inactive
same,outcome,[2],inactive
same,outcome,[5],inactive
same,outcome,[4],inactive
same,outcome,[6],inactive
same,outcome,[7],inactive
same,outcome,[8],inactive
NC1CCN(c2nc3c(cc2F)c(=O)c(C(=O)O)cn3-c2ccc(F)cc2F)C1 (stereo not given),outcome,[1],inactive
same,outcome,[2],inactive
same,outcome,[4],inactive
O=C1OC(=O)c2cccc3cccc1c23,outcome,[1],inactive
same,outcome,[2],inactive
same,outcome,[4],inactive
Nc1nc2c(ncn2COCCO)c(=O)[nH]1,outcome,[1],inactive
same,outcome,[2],inactive
same,outcome,[5],inactive
same,outcome,[4],inactive
same,outcome,[9],inactive
same,outcome,[10],inactive
same,outcome,[11],inactive
same,outcome,[12],inactive
same,outcome,[13],inactive
same,outcome,[14],inactive
same,outcome,[15],inactive
same,outcome,[16],inactive
same,outcome,[17],inactive
same,outcome,[18],inactive
same,outcome,[19],inactive
CCCOCC(C)OCC(C)O (stereo not given),outcome,[1],inactive
same,outcome,[2],inactive
same,outcome,[3],inactive
same,outcome,[4],inactive
CC1=NN(c2ccc(C(=O)O)cc2)C(=O)C1,outcome,[1],inactive
same,outcome,[2],inactive
same,outcome,[4],inactive
[O]=[Bi][O][Bi]=[O],outcome,[1],inactive
same,outcome,[2],inactive
same,outcome,[3],inactive
same,outcome,[4],inactive
CC1OCCC1=O (stereo not given),outcome,[1],inactive
same,outcome,[2],inactive
same,outcome,[3],inactive
same,outcome,[4],inactive
